Measurements reported in PubChem BioAssay (NCATS).
Unmarked numbers belong to inactive results. Results filed as inconclusive are left out. A call without a number means that no potency is given here. Active and inactive are the calls of the source. Unless noted, calls follow the shape of the dose curve; as a rule, active = well fitted curve in the direction sought with a large enough effect; inconclusive = small, poorly fitted or top-dose-only effect, or another doubt; inactive = no such curve, though single readings can be large; an effect the other way counts as inactive or inconclusive.

Columns and labels:
[1] = biological target: Atrial natriuretic peptide receptor 2 (Homo sapiens) (UniProt P20594); assay: Natriuretic polypeptide receptor (hNpr2) antagonism - Pilot subtype selectivity assay (AID 1347050; calls by dose curve; also: potency is read from the fitted curve at half-maximal effect)
Method in brief: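 Luminescence from a genetically encoded cGMP luciferase biosensor in hNpr2-expressing HEK293 cells is read before and 20 min after adding 1 nM hNppC. Test compounds, in interplate 1:5 titrations, are added 30-50 min ahead of the agonist.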

[2] = NS1 protein of Zika virus - qHTS assay to identify small molecule inhibitors in human HEK 293 cells (AID 1347053); also: series mostly up to about 46 µM; nearly all actives have a fitted effect of over 55% in size
Method in brief: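 In this cell-based screen, HEK 293 cultures received compound for one hour before Zika MR766 at MOI = 0.5. NS1 was quantified 24 hours later by TR-FRET, normalized to virus-free wells and infected wells.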

[3] = biological target: T1, Tyrosine-protein phosphatase non-receptor type substrate 1 (Homo sapiens) + Leukocyte surface antigen CD47 (Homo sapiens) (UniProt P78324+Q08722); assay: CD47-SIRPalpha protein protein interaction - LANCE assay qHTS validation (AID 1347057; active = well fitted curve in the direction sought with a large enough effect in the signal ratio, with a control signal flat, not every such curve was filed as active; the % refers to the signal ratio; also: series mostly up to about 38 µM)
Method in brief: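 Inhibition of soluble CD47/SIRPalpha ectodomain association by titrated compounds, measured as 665/615 nm time-resolved FRET ratio after sequential 30 min room-temperature incubations.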

[4] = biological target: T1, Tyrosine-protein phosphatase non-receptor type substrate 1 (Homo sapiens) + Leukocyte surface antigen CD47 (Homo sapiens); assay: CD47-SIRPalpha protein protein interaction - HTRF assay qHTS validation (AID 1347058; active = well fitted curve in the direction sought with a large enough effect in the signal ratio, not every such curve was filed as active; the % refers to the signal ratio; also: series mostly up to about 38 µM)
Method in brief: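 Soluble extracellular domains (6His-CD47, Avi-tag-biotinylated SIRPalpha) in PBS pH 7.4 with 0.05% IGEPAL CA-630. Compounds were preincubated 30 min at RT with CD47 and anti-His-Eu, then SIRPalpha and SAV-XL665 were added. TR-FRET 665/615 ratio.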

[5] = biological target: T1, Tyrosine-protein phosphatase non-receptor type substrate 1 (Homo sapiens) + Leukocyte surface antigen CD47 (Homo sapiens); assay: CD47-SIRPalpha protein protein interaction - Alpha assay qHTS validation (AID 1347059);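 also: bead proximity luminescence from CD47 binding SIRPalpha after compound preincubation with SIRPalpha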
Method in brief: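 SIRPalpha-biotin 25 nM + cpd, 30 min RT, dark; add CD47-His 12.5 nM, 30 min; add Ni-NTA/SAV beads 10 ug/mL, 30 min; AlphaScreen. Buffer PBS pH 7.4 + 0.05% IGEPAL CA-630. Non-biotinylated SIRPalpha as control inhibitor.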

[6] = biological target: Parathyroid hormone/parathyroid hormone-related peptide receptor (Homo sapiens) (UniProt Q03431); assay: qHTS for PTHR1 Agonists: Optimization Screen against the NCGC LOPAC library (AID 1347079);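 also: GloSensor cAMP luminescence in HEK-293 GP2 cells expressing human PTHR1 with IBMX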
Method in brief: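 HEK-293 GP2 cells, PTHR1 + GloSensor cAMP; 3000 cells/well, o/n. Luciferin + IBMX 0.5mM each (stock), 1 hr 37C. Cpd titration, 1 hr 37C. Lum after 15 min RT. Ctrl M-PTH(1-15) top 10uM.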

[7] = qHTS of pediatric cancer cell lines to identify multiple opportunities for drug repurposing: Primary screen for TC32 cells (AID 1347089); also: nearly all actives have a fitted effect of over 60% in size
Method in brief: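 A viability screen of TC32 cells was run over 48 h, with primary MIPE doses spanning 0.78 nM–46 µM and NPC doses 0.59 nM–46 µM. ATP luminescence (CellTiter-Glo) served as the read-out.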

[8] = qHTS of pediatric cancer cell lines to identify multiple opportunities for drug repurposing: Primary screen for DAOY cells (AID 1347090); also: series mostly up to about 46 µM; nearly all actives have a fitted effect of over 55% in size
Method in brief: (§1)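 Viability measured as metabolically active cells via CellTiter-Glo luminescence following 48 hours of compound exposure, 11-point dilutions in confirmatory testing. 500-1,000 cells/well plated 5 hours before dosing; controls were DMSO and 2.3 µM bortezomib.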

[9] = qHTS of pediatric cancer cell lines to identify multiple opportunities for drug repurposing: Primary screen for SJ-GBM2 cells (AID 1347091)
Method in brief: as §1

[10] = qHTS of pediatric cancer cell lines to identify multiple opportunities for drug repurposing: Primary screen for A673 cells (AID 1347092); also: nearly all actives have a fitted effect of over 45% in size
Method in brief: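 Titration-based qHTS on A673 cells: MIPE compounds spanned 11 points (0.78 nM to 46 µM final), NPC compounds 8 points (0.59 nM to 46 µM final). Viability after 48 h was measured by ATP luminescence.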

Chain of Parathyroid hormone/parathyroid hormone-related peptide receptor (Homo sapiens) (Q03431 whole entry, looked up): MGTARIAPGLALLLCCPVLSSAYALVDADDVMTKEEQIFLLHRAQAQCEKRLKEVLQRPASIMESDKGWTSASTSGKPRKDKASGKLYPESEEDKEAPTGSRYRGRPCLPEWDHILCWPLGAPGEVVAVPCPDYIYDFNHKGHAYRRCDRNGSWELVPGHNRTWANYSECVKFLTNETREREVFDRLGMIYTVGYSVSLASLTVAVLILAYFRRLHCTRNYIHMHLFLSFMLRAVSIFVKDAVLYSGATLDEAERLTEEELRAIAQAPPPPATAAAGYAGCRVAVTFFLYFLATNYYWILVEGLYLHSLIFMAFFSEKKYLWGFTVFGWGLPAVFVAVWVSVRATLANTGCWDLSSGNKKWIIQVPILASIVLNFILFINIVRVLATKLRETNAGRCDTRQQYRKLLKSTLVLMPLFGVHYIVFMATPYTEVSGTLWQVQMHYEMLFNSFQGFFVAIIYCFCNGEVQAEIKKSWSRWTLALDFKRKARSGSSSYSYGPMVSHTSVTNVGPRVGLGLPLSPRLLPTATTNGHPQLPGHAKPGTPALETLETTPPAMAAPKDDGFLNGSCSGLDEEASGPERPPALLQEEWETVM
T1 sequence (P78324 whole entry, looked up, the tested form may be a part): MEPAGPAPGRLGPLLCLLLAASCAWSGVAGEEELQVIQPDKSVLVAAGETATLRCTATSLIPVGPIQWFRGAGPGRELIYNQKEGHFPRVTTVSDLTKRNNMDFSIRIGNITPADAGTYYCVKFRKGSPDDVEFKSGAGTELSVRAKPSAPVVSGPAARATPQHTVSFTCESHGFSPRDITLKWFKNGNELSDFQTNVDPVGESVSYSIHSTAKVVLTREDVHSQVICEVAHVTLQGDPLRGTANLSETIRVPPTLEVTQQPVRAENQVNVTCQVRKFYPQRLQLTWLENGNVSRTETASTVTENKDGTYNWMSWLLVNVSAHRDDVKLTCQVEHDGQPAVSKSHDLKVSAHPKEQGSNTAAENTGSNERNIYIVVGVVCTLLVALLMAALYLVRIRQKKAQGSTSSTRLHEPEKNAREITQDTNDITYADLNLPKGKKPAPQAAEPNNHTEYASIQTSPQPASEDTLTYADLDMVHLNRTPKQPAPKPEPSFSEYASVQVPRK
T1 sequence (Q08722 whole entry, looked up, the tested form may be a part): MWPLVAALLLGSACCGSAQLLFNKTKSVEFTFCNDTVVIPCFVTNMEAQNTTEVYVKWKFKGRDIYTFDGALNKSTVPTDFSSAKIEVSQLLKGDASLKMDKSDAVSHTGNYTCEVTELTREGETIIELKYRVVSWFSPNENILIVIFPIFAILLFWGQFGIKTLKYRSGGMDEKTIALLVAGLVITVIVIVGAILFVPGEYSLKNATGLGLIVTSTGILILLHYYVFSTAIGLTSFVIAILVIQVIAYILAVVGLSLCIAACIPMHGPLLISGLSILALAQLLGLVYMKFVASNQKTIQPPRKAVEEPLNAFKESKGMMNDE
Chain of Atrial natriuretic peptide receptor 2 (Homo sapiens) (P20594 whole entry, looked up): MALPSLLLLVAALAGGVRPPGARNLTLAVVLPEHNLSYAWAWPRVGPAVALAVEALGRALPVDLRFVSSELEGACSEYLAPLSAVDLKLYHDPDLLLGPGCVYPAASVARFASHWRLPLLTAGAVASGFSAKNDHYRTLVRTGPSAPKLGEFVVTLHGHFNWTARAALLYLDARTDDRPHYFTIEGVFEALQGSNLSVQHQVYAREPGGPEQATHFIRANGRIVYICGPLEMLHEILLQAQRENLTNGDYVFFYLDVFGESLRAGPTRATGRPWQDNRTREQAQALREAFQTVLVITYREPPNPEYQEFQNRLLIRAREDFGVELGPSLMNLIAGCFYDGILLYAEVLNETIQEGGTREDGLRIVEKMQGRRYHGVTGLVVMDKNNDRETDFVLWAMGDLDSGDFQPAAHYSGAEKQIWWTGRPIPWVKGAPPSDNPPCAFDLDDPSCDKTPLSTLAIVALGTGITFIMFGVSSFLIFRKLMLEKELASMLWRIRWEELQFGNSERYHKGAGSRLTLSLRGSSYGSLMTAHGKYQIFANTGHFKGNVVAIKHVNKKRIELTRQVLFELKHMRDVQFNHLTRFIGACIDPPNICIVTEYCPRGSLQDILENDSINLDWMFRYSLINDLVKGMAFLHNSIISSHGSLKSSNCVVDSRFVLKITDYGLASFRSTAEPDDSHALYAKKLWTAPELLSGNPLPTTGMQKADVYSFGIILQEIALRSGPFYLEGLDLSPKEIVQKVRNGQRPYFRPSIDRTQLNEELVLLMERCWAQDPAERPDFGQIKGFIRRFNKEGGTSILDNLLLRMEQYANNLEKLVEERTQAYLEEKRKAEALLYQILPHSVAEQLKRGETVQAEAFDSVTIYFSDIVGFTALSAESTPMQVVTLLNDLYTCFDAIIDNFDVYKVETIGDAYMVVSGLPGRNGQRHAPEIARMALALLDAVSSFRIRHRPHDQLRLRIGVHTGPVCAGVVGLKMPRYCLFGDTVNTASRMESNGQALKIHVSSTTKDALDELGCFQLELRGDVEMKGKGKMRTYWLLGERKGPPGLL

SMILES	Potency [1]	outcome [2]	outcome [3]	outcome [4]	Potency [5]	outcome [6]	Potency [7]	Potency [8]	Potency [9]	Potency [10]	activity change, negative = cytotoxic [7]	activity change, negative = cytotoxic [8]	activity change, negative = cytotoxic [9]	activity change, negative = cytotoxic [10]
CCOC(=O)C1=C(C)NC(C)=C(C(=O)OC)C1c1cccc(Cl)c1Cl (stereo not drawn)	inactive	inactive	inactive	inactive	inactive	inactive	inactive	inactive	inactive	inactive	–	–	–	–
C=CCc1ccccc1OCC(O)CNC(C)C (stereo not drawn)	inactive	inactive	inactive	inactive	inactive	inactive	inactive	inactive	inactive	inactive	–	–	–	–
C[N+](C)(C)CCCCCCCCCC[N+](C)(C)C	inactive	inactive	inactive	inactive	inactive	inactive	inactive	inactive	inactive	inactive	–	–	–	–
CCc1c(C)[nH]c2c1C(=O)C(CN1CCOCC1)CC2 (stereo not drawn)	inactive	inactive	inactive	inactive	inactive	inactive	inactive	inactive	inactive	inactive	–	–	–	–
CCN(Cc1ccncc1)C(=O)C(CO)c1ccccc1 (stereo not drawn)	inactive	inactive	inactive	inactive	inactive	inactive	inactive	inactive	inactive	inactive	–	–	–	–
NC(=O)c1ncn([C@@H]2O[C@H](CO)[C@@H](O)[C@H]2O)c1O	inactive	inactive	inactive	inactive	inactive	inactive	inactive	inactive	inactive	inactive	–	–	–	–
Nc1c2c(nc3ccccc13)CCCC2O (stereo not drawn)	inactive	inactive	inactive	inactive	inactive	inactive	inactive	inactive	inactive	inactive	–	–	–	–
CN(C)C(=O)Oc1ccc[n+](C)c1	inactive	inactive	inactive	inactive	inactive	inactive	inactive	inactive	inactive	inactive	–	–	–	–
NC(Cc1ccc(Cl)cc1)C(=O)O (stereo not drawn)	inactive	inactive	inactive	inactive	inactive	inactive	–	–	–	–	11.6% [at 0.594 µM]	15.2% [at 0.597 µM]	16.4% [at 0.597 µM]	16% [at 0.597 µM]
CCN(CC)CCNC(=O)c1ccc(NC(C)=O)cc1	inactive	inactive	inactive	inactive	inactive	inactive	inactive	inactive	inactive	inactive	–	–	–	–
CCCCNc1c(C(=O)OCC)c(C)nc2c1cnn2CC	inactive	inactive	inactive	inactive	inactive	inactive	inactive	inactive	inactive	–	–	–	–	–
CCN(CC)CCOCCOC(=O)C1(c2ccccc2)CCCC1	inactive	inactive	inactive	inactive	inactive	inactive	inactive	inactive	inactive	inactive	–	–	–	–
c1cc(CN2CCCCC2)cc(OCCCNc2nc3ccccc3s2)c1	inactive	inactive	inactive	inactive	inactive	inactive	inactive	–	–	–	–	–	–	–
O=C(O)CN(CCOCCOCCN(CC(=O)O)CC(=O)O)CC(=O)O	inactive	inactive	inactive	inactive	inactive	inactive	–	–	–	–	12.3% [at 0.594 µM]	12.8% [at 0.597 µM]	26.6% [at 0.597 µM]	8.27% [at 0.597 µM]
Fc1ccc(C(c2ccc(F)cc2)N2CCN(C/C=C/c3ccccc3)CC2)cc1	inactive	inactive	inactive	inactive	inactive	inactive	inactive	–	–	–	–	–	–	–
CCCC(C(=O)OCCN(CC)CC)(c1ccccc1)c1ccccc1	10.4 µM (active)	inactive	inactive	inactive	inactive	inactive	inactive	–	–	–	–	–	–	–
C[C@]12CCC(=O)C=C1CC[C@@H]1[C@@H]2C(=O)C[C@@]2(C)[C@H]1CC[C@]2(O)C(=O)CO	inactive	inactive	inactive	inactive	inactive	inactive	inactive	inactive	inactive	inactive	–	–	–	–
COc1ccc([C@@H]2Sc3ccccc3N(CCN(C)C)C(=O)[C@@H]2OC(C)=O)cc1	inactive	inactive	inactive	inactive	inactive	inactive	inactive	inactive	inactive	inactive	–	–	–	–
O=C(O)CCCCCCCC(=O)O	inactive	inactive	inactive	inactive	inactive	inactive	inactive	inactive	inactive	inactive	–	–	–	–
NC/C=C/C(=O)O	inactive	inactive	inactive	inactive	inactive	inactive	inactive	inactive	inactive	inactive	–	–	–	–
CCN1CCC[C@H]1CNC(=O)c1c(O)c(Cl)cc(Cl)c1OC	inactive	inactive	inactive	inactive	inactive	inactive	inactive	inactive	inactive	inactive	–	–	–	–
COCCCC/C(=N\OCCN)c1ccc(C(F)(F)F)cc1	inactive	inactive	inactive	inactive	inactive	inactive	inactive	inactive	inactive	–	–	–	–	–
CC(C)NNC(=O)c1ccncc1	inactive	inactive	inactive	inactive	inactive	inactive	inactive	inactive	inactive	inactive	–	–	–	–
CN1CCN(C2=Nc3ccccc3Oc3ccc(Cl)cc32)CC1	16.5 µM (active)	inactive	inactive	inactive	inactive	inactive	inactive	inactive	inactive	inactive	–	–	–	–

SMILES	Potency [1]	outcome [2]	outcome [3]	outcome [4]	Potency [5]	outcome [6]	Potency [7]	Potency [8]	Potency [9]	Potency [10]	activity change, negative = cytotoxic [7]	activity change, negative = cytotoxic [8]	activity change, negative = cytotoxic [9]	activity change, negative = cytotoxic [10]
Cc1nc2sccn2c(=O)c1CCN1CCC(=C(c2ccc(F)cc2)c2ccc(F)cc2)CC1	inactive	inactive	inactive	inactive	inactive	inactive	inactive	inactive	–	–	–	–	–	–
CCOC(=O)c1cnc2c(cnn2CC)c1NN=C(C)C	inactive	inactive	inactive	inactive	inactive	inactive	inactive	inactive	inactive	inactive	–	–	–	–
N[C@@H](COP(=O)(O)O)C(=O)O	inactive	inactive	inactive	inactive	inactive	inactive	inactive	inactive	inactive	inactive	–	–	–	–
C(=C\c1ccccc1)/CN1CCN(C(c2ccccc2)c2ccccc2)CC1	inactive	inactive	inactive	inactive	inactive	inactive	inactive	–	–	–	–	–	–	–
CCCN(CCC)CCc1cccc2c1CC(=O)N2	inactive	inactive	inactive	inactive	inactive	inactive	inactive	inactive	inactive	inactive	–	–	–	–
CC(=O)Nc1nnc(S(N)(=O)=O)s1	inactive	inactive	inactive	inactive	inactive	inactive	inactive	inactive	inactive	inactive	–	–	–	–
CC(C)NCC(O)c1cc(O)cc(O)c1 (stereo not drawn)	inactive	inactive	inactive	inactive	inactive	inactive	inactive	inactive	inactive	inactive	–	–	–	–
CC(C(=O)O)c1ccc(CC2CCCC2=O)cc1 (stereo not drawn)	inactive	inactive	inactive	inactive	inactive	inactive	inactive	inactive	inactive	inactive	–	–	–	–
FC(F)(F)c1ccccc1-n1ccnc1	inactive	inactive	inactive	inactive	inactive	inactive	inactive	inactive	inactive	inactive	–	–	–	–
CN/C(=C\[N+](=O)[O-])NCCSCc1ccc(CN(C)C)o1	inactive	inactive	inactive	inactive	inactive	inactive	inactive	inactive	inactive	–	–	–	–	–
NC(N)=N/N=C/c1c(Cl)cccc1Cl	inactive	inactive	inactive	inactive	inactive	inactive	inactive	inactive	inactive	–	–	–	–	–
O=C(O)CN(CCN(CC(=O)O)CC(=O)O)CCN(CC(=O)O)CC(=O)O	inactive	inactive	inactive	inactive	–	inactive	inactive	–	inactive	inactive	–	–	–	–
O=C(O)CP(=O)(O)O	inactive	inactive	inactive	inactive	inactive	inactive	inactive	–	inactive	inactive	–	–	–	–
CN1C(=O)CC[C@H]1c1cccnc1	inactive	inactive	inactive	inactive	inactive	inactive	inactive	inactive	inactive	inactive	–	–	–	–
C[N+](C)(C)CCOC(=O)CCC(=O)OCC[N+](C)(C)C	inactive	inactive	inactive	inactive	inactive	inactive	inactive	–	inactive	inactive	–	–	–	–
COc1cc(Cc2cnc(N)nc2N)cc(OC)c1OC	inactive	inactive	inactive	inactive	inactive	inactive	inactive	–	inactive	inactive	–	–	–	–
C[N+](C)(C)CCOC(N)=O	inactive	inactive	inactive	inactive	inactive	inactive	inactive	–	inactive	inactive	–	–	–	–
CC[N+](C)(C)c1cccc(O)c1	inactive	inactive	inactive	inactive	inactive	inactive	inactive	–	inactive	inactive	–	–	–	–
NC(=O)c1cn(Cc2c(F)cccc2F)nn1	inactive	inactive	inactive	inactive	inactive	inactive	inactive	inactive	inactive	inactive	–	–	–	–
C[C@H](CS)C(=O)N1CCC[C@H]1C(=O)O	inactive	inactive	inactive	inactive	inactive	inactive	inactive	inactive	inactive	inactive	–	–	–	–
COc1ccc(CCN(C)CCCC(C#N)(c2cc(OC)c(OC)c(OC)c2)C(C)C)cc1OC (stereo not drawn)	inactive	inactive	inactive	inactive	inactive	inactive	inactive	–	inactive	inactive	–	–	–	–
O=c1[nH]c(=O)n([C@H]2C[C@H](O)[C@@H](CO)O2)cc1Br	inactive	inactive	inactive	inactive	inactive	inactive	–	inactive	inactive	inactive	–	–	–	–
CCCN1C[C@H](CSC)C[C@@H]2c3cccc4[nH]cc(c34)C[C@H]21	inactive	inactive	inactive	inactive	inactive	inactive	inactive	inactive	inactive	inactive	–	–	–	–
